# Legend:
# Details in all cases: concentration: 1 μM, replicates: in singlicate; n = 1
# INSR = system: INSR
# IRAK1 = system: IRAK1
# IRAK3 = system: IRAK3
# IRAK4 = system: IRAK4
# ITK = system: ITK
# [1] = system: JAK1(JH1domain-catalytic)
# [2] = system: JAK1(JH2domain-pseudokinase)
# [3] = system: JAK2(JH1domain-catalytic)
# [4] = system: JAK3(JH1domain-catalytic)
# JNK1 = system: T1, JNK1
# T1 construct: gene MAPK8
# JNK2 = system: T2, JNK2
# T2 construct: gene MAPK9
# JNK3 = system: T3, JNK3
# T3 construct: gene MAPK10
# KIT-autoinhibited = system: KIT-autoinhibited
# KIT = system: KIT
# LATS1 = system: LATS1
# LATS2 = system: LATS2
# LCK = system: LCK
# LIMK1 = system: LIMK1
# LIMK2 = system: LIMK2
# LKB1 = system: T4, LKB1
# T4 construct: gene STK11
# 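Note: KINOMEscan kinase panel screen.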
SMILES,%Inh (INSR) [%],%Inh (IRAK1) [%],%Inh (IRAK3) [%],%Inh (IRAK4) [%],%Inh (ITK) [%],%Inh [1] [%],%Inh [2] [%],%Inh [3] [%],%Inh [4] [%],%Inh (JNK1) [%],%Inh (JNK2) [%],%Inh (JNK3) [%],%Inh (KIT-autoinhibited) [%],%Inh (KIT) [%],%Inh (LATS1) [%],%Inh (LATS2) [%],%Inh (LCK) [%],%Inh (LIMK1) [%],%Inh (LIMK2) [%],%Inh (LKB1) [%]
CCS(=O)c1ccc(-c2coc3ccc(-c4nnc(C)o4)cc23)cc1 (stereo not drawn),1,6,0,9,0,1,20,23,0,22,24,18,0,5,18,0,5,0,0,29
COc1cccc(C2=C(N(C)c3ccccc3)C(=O)NC2=O)c1 [SB-334865],0,42,20,24,16,13,0,0,0,30,14,0,0,0,3,0,16,0,0,0
CCn1c(-c2ccoc2)nc2cnccc21 [SB-733887],96.3,59,0,50,9,9,65,16,0,9,0,0,61,5,19,60,35,10,6,0
Cn1c(=O)c(F)c(Nc2ccc(I)cc2F)c2c(=O)n(OC[C@H](O)CO)cnc21,5,0,0,0,3,2,14,9,1,18,0,0,0,7,18,0,1,14,26,0
CCC(=O)c1c(-c2ccccc2)c2cc(Cl)ccc2c(=O)n1Cc1cc(S(C)(=O)=O)n(CCC(C)(C)O)n1,13,2,25,1,5,3,0,0,3,99.6,99.9,99.9,0,11,31,17,13,0,16,3
Cc1nnc(-c2ccc3ncn(-c4ccc(S(C)=O)cc4)c3c2)o1 (stereo not drawn),0,0,0,0,15,33,28,0,0,6,0,0,0,29,43,8,10,19,6,9
Cc1ccc(-c2ccc3c(ccc4sc5c(c43)NC[C@@H](C)N=C5N(C)C)n2)cn1,0,0,0,0,0,0,0,0,0,4,0,0,0,0,0,18,0,0,0,0
COc1ccc(-c2cc3c(C)nc(N)nc3n([C@H]3CC[C@H](OCCO)CC3)c2=O)cn1,24,4,19,3,0,0,22,0,0,0,0,0,0,7,26,11,0,13,0,40
CCn1c(-c2nonc2N)nc2ccccc21 [SB-693162/GW549034],17,0,0,48,0,8,0,0,0,78,57,62,26,0,0,82,12,0,0,0
C[C@@H]1CC[C@H](C(=O)NC2CCCCC2)CN1c1cc(-c2ccc3c(N)n[nH]c3c2)nc(N)n1 [GSK2291363],10,34,0,28,22,7,11,9,0,34,30,10,10,27,0,72,24,0,11,23
Cc1ccccc1COc1cc(-n2cnc3cc(Cl)ccc32)sc1C(N)=O [GW813349],3,22,3,17,13,0,20,17,0,24,0,0,0,0,0,61,0,0,13,0
COc1ccc(-c2coc3ccc(-c4nnc(SCc5cccc(C#N)c5)o4)cc23)cc1,20,0,0,0,0,22,36,12,0,22,17,14,1,21,29,11,11,26,0,0
CN1C(=O)C(Nc2ccccc2)=C(c2ccccc2)C1=O [SB-300079],22,16,0,0,0,0,33,42,2,14,0,0,17,0,0,0,0,0,0,13
COc1cccc(C2=C(Nc3cccc(C(=O)O)c3)C(=O)NC2=O)c1 [SB-390770],0,0,7,0,1,1,2,33,94.7,22,24,17,0,0,0,0,37,0,10,0
COc1ccc(Nc2nccc(N3CCC(NS(=O)(=O)c4ccc(NC(C)=O)cc4)C3)n2)cc1 (stereo not drawn) [GSK1379729],4,0,17,57,19,66,0,95.6,5,20,0,0,0,9,0,0,23,14,10,0
O=C(Nc1ccc2c(c1)OCO2)NC1CCN(c2ccnc(NCc3ccc(F)cc3)n2)CC1 [GSK1379859],45,0,0,0,0,7,0,0,0,0,0,0,0,2,0,0,14,0,21,6
FC(F)(F)c1ccc(-c2ncn(CCCN3CCOCC3)c2-c2ccncc2)cc1 [SB-217780],0,0,10,0,9,0,0,27,0,55,53,55,0,20,0,27,0,0,0,23
Cc1cccc(-c2cc(-c3c[nH]nc3-c3ccccn3)ccn2)c1 [GW679395],1,34,1,18,4,5,0,8,0,56,66,73,0,35,0,3,78,0,13,0
Nc1nccc2scc(-c3ccc4c(c3)CCN4C(=O)Cc3ccccc3)c12 [GSK2576924],0,0,0,0,4,19,0,4,0,0,10,0,5,74,0,0,11,3,14,9
COc1ccc(-n2cnc3c(N)ncnc32)cc1 [SKF-97236],52,0,12,7,7,5,68,31,27,12,0,0,2,94.2,25,34,31,2,0,0
CC(C)(C)c1ccc(C(=O)Nc2cn3cc(-c4ccccc4)ccc3n2)cc1,0,17,12,13,12,12,42,0,0,13,0,0,0,92.6,0,0,8,10,0,15

# Source: PMC5540273 (PLoS ONE, 2017)
